# Reference: the supplement of paper PMC10849652
# The full data set covers some 7,900 targets. This sample favours those with a hit. About 0.6% of all pairs of compound and target were hits. A number with no mark means an inactive call.
# Tests used:
# Experiment in all cases: log2 fold change, soluble protein after heating vs DMSO (PISA); higher = thermal stabilisation; K562 cells, 10 uM, 30 min; active = over 0.2 and 3.5 SD of the protein, either way, in both replicates (recomputed)
# [1] = compound: C1=CC=C(C=C1)[C@H](COC2=CC3=C(C=C2)NC(=O)N3)NC(=O)C4=CC=CN(C4=O)CC5=CC(=C(C=C5)F)F
# In short: (§1)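 Soluble protein was quantified by TMTpro 16plex LC-MS/MS after channel sums were equalised. It was obtained as the supernatant after 21,000xg for 90 min from pooled aliquots of K562 cells (2×10^6 cells/mL, 10 μM compound, 30 min) heated for 3 min across 48°C-58°C and extracted in PBS with 0.5% NP-40 at 4°C. Thermal stability values are relative to control samples and come from duplicates. They are given as log2 fold changes.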
# [2] = compound: CC1=C(SC2=C1C(=N[C@H](C3=NN=C(N32)C)CC(=O)N)C4=CC=C(C=C4)Cl)C
# In short: as §1
# [3] = compound: CC1=C2C(=CC=C1)N=C(N(C2=O)C3=CC=CC=C3C)CN4C=NC5=C(N=CN=C54)N
# In short: as §1
# [4] = compound: Cc1sc2c(c1C)C(c1ccc(Cl)cc1)=N[C@@H](CC(=O)OC(C)(C)C)c1nnc(C)n1-2
# In short: as §1
# [5] = compound: c1ccc([C@@H]2C[C@H]2NC2CCNCC2)cc1
# In short: as §1
# Sequence of UniProt P23276 (P23276 whole entry, looked up): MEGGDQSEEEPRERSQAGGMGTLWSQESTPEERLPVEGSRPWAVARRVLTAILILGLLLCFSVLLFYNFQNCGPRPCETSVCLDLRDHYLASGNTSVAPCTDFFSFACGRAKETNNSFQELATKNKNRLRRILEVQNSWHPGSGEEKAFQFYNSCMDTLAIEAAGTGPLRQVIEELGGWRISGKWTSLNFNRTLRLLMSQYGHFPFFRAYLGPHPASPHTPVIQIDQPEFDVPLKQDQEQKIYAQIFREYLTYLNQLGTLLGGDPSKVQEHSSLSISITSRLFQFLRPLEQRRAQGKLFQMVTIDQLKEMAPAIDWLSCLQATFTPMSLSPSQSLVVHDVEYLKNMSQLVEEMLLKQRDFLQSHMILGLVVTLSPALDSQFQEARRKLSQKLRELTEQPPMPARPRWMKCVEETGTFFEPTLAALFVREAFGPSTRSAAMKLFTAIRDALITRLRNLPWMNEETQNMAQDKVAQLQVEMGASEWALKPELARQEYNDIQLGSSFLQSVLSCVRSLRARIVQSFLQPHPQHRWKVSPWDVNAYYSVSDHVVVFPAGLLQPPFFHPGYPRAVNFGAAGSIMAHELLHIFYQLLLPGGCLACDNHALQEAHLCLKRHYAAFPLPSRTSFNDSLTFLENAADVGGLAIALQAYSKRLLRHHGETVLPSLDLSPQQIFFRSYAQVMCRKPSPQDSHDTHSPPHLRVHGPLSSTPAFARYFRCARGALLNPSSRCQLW
# Sequence of UniProt Q96QZ7 (Q96QZ7 whole entry, looked up): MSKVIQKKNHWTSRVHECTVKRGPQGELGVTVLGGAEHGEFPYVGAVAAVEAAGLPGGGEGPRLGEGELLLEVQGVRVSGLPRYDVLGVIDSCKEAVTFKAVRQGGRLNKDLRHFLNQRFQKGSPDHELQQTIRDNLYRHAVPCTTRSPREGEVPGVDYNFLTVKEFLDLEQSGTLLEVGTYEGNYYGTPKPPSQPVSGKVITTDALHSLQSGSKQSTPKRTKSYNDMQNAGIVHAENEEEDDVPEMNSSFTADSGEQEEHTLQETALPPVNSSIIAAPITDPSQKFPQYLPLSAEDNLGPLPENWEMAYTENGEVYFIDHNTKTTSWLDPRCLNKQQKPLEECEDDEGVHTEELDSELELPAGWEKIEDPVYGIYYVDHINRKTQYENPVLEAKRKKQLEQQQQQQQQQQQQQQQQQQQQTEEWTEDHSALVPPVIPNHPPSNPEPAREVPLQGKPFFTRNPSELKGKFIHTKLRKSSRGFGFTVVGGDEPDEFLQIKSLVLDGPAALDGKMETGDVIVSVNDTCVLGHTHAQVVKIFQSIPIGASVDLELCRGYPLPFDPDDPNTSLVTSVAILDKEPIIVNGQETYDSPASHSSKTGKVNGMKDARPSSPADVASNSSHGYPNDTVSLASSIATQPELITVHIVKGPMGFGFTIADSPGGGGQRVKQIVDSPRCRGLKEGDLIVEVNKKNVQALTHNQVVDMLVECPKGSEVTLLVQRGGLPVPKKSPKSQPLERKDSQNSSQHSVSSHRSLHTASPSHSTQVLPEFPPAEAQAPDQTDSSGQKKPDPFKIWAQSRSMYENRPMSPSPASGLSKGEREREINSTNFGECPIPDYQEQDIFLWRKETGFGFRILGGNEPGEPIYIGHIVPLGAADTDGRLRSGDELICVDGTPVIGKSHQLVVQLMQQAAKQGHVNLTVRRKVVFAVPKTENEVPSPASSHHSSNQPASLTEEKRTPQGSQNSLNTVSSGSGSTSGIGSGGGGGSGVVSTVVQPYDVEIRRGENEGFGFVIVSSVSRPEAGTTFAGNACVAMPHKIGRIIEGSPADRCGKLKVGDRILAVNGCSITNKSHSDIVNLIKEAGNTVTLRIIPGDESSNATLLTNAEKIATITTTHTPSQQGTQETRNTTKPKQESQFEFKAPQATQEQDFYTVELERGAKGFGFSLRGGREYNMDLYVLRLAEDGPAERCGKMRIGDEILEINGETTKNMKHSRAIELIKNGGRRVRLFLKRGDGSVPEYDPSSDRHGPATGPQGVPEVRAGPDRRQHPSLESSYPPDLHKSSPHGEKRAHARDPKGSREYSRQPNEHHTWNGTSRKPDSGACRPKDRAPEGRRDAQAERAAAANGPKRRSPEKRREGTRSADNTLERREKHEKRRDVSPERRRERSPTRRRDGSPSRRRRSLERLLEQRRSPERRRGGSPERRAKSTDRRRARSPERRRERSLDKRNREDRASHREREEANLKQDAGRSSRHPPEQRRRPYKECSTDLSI
# Sequence of UniProt Q96A72 (Q96A72 whole entry, looked up): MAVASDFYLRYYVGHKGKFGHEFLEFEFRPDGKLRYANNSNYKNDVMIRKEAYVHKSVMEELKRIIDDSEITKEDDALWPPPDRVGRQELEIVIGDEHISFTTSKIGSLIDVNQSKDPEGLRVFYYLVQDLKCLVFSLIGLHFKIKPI
# Sequence of UniProt Q96PV6 (Q96PV6 whole entry, looked up): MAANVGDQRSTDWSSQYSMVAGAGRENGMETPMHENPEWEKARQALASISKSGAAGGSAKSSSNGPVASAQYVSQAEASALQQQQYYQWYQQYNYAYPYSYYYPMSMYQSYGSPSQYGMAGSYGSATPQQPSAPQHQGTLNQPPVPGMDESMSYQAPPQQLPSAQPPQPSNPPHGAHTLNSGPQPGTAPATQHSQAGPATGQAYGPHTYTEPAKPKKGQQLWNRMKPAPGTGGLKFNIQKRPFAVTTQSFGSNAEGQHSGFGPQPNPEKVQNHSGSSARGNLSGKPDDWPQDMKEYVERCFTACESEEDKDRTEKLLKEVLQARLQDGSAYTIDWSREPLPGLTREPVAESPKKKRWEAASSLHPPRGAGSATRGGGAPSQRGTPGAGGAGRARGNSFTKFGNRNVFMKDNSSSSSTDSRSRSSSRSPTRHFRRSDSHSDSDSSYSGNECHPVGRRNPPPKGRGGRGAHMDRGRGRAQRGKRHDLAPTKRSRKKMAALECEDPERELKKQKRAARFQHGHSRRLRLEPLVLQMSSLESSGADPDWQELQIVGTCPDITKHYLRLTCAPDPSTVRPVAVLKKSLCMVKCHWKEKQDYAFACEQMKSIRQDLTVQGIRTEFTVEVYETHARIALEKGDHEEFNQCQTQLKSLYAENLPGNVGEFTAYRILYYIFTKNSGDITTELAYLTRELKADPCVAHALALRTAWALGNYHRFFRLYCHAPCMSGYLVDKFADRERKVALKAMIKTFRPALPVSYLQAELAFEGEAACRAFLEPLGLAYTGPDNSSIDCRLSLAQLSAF
# Sequence of UniProt Q13123 (Q13123 whole entry, looked up): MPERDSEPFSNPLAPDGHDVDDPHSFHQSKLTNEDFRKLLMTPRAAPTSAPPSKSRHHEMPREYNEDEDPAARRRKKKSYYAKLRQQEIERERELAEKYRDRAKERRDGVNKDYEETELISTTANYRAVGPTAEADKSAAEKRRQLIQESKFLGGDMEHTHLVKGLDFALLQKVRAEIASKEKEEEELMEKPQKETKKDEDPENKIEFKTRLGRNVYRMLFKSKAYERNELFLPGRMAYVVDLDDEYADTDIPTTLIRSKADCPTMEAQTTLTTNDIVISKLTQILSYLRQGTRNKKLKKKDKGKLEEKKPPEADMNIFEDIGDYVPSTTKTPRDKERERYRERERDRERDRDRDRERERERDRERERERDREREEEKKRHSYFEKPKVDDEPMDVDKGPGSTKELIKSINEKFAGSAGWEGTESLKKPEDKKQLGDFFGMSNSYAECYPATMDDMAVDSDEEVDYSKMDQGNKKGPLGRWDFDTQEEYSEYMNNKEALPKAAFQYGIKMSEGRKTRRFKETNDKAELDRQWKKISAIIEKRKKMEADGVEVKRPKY
# Sequence of UniProt Q9H0B6 (Q9H0B6 whole entry, looked up): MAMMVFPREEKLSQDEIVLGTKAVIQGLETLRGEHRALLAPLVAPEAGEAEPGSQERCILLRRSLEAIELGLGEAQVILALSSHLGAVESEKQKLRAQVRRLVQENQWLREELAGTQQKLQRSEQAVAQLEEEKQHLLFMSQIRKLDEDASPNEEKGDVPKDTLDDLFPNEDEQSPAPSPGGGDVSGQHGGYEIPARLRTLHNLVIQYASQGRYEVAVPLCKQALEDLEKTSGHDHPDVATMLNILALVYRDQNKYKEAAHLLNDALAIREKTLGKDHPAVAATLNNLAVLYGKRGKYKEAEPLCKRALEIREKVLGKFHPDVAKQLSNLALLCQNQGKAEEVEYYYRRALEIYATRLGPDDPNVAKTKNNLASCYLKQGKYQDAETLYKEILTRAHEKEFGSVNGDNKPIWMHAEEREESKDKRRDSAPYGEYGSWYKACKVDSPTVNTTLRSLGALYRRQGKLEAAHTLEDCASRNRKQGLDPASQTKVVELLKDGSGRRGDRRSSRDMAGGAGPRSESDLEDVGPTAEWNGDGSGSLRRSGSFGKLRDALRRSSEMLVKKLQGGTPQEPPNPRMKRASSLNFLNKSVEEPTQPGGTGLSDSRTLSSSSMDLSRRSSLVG
# Sequence of UniProt A1L0T0 (A1L0T0 whole entry, looked up): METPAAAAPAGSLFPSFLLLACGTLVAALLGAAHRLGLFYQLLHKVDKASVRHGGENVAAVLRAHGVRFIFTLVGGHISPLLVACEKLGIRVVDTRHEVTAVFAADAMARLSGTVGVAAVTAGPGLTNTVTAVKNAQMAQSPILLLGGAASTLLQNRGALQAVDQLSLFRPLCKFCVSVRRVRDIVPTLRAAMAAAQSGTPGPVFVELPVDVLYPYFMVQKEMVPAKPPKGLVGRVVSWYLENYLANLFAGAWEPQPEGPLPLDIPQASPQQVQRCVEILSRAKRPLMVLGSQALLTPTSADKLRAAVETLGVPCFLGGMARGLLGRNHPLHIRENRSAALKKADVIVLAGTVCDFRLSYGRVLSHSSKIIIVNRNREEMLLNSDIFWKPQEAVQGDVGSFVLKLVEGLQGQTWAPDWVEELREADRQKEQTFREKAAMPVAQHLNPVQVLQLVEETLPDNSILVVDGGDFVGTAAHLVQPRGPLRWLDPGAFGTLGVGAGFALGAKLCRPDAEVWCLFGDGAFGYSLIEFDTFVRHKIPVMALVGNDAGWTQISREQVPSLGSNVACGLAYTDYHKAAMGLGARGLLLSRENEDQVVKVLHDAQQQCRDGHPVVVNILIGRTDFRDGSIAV
Target,log2 fold change [1],log2 fold change [2],log2 fold change [3],log2 fold change [4],log2 fold change [5]
KIF21A isoform 4 (UniProt Q7Z4S6),-0.003,-0.024,0.061,-0.077,0.014
ILVBL (UniProt A1L0T0),-0.016,0.371 (active),0.075,-0.067,-0.127
LENG8 (UniProt Q96PV6),0.036,0.177,-0.356,-0.028,0.022
MICU1 isoform 3 (UniProt Q9BPX6),0.005,-0.033,-0.06,0.02,-0.036
MFSD1 isoform 6 (UniProt Q9H3U5),0.001,0.045,0.043,-0.029,0.039
LMBRD2 (UniProt Q68DH5),0.029,0.084,0.06,-0.12,-0.035
MCUR1 (UniProt Q96AQ8),-0.02,0.018,0.007,-0.008,-0.023
MAGI1 (UniProt Q96QZ7),0.025,-0.026,-0.005,0.054,-0.016
KPNB1 (UniProt Q14974),-0.035,-0.018,-0.024,0.001,-0.021
IMMT isoform 2 (UniProt Q16891),0.021,0.029,0.035,0.091,0.033
MAGOHB (UniProt Q96A72),0.02,0.042,0.079,-0.153,-0.129
MAP4K4 isoform 3 (UniProt O95819),0.009,0.032,0.044,0.04,0.264 (active)
MAP1LC3B2 (UniProt A6NCE7),0.015,0.113,0.021,-0.015,-0.073
MFSD5 isoform 2 (UniProt Q6N075),0.071,0.08,0.112,-0.049,-0.055
KNTC1 (UniProt P50748),-0.079,0.011,0.106,-0.011,-0.008
MARK2 (UniProt E9PC69),-0.029,0.038,0.174,0.126,-0.052
KEL (UniProt P23276),-0.067,0.003,0.017,0.019,0.067

Target,log2 fold change [1],log2 fold change [2],log2 fold change [3],log2 fold change [4],log2 fold change [5]
MAP4 (UniProt P27816),0.028,-0.017,-0.058,0.003,0.037
MAGEC2 (UniProt Q9UBF1),0.043,-0.069,0.005,0.009,0.054
KLC2 (UniProt Q9H0B6),-0.046,0.085,0.118,0.032,0
IGFBP4 (UniProt P22692),-0.019,-0.046,0.087,-0.103,0.148
JAK3 (UniProt P52333),-0.011,0.075,-0.027,0.009,0.032
KHDC4 (UniProt Q7Z7F0),-0.063,0.129,0.007,-0.061,-0.064
KMT2C isoform 3 (UniProt Q8NEZ4),0.032,0.04,0.017,-0.076,-0.001
MAPK9 (UniProt P45984),0.015,0.015,0.039,-0.042,0.004
MCU (UniProt Q8NE86),-0.02,0.035,0.038,-0.018,-0.013
MAP4K5 (UniProt Q9Y4K4),0.055,-0.039,0.107,0.05,0.062
ILRUN (UniProt Q9H6K1),0.029,0.031,0.119,0.014,-0.009
LMF2 (UniProt Q9BU23),-0.001,-0.013,0.097,-0.012,-0.053
KLHDC4 (UniProt Q8TBB5),0.048,-0.074,-0.165,0.084,-0.047
KDM1A isoform 2 (UniProt O60341),-0.05,0,0.087,-0.019,1.73 (active)
LRRFIP1 (UniProt Q32MZ4),0.019,0.036,-0.016,0.023,0.011
IK (UniProt Q13123),0.023,-0.067,-0.006,0.041,-0.045
LNPK (UniProt Q9C0E8),0.015,0.015,0.009,-0.01,0.016
